HIF-2a inh: HIF-2a reporter inhibitors, primary screen, luminescence, 786-0 RCC cells; inhibition, % at 18.8 µM; actives 0.72% (n = 360,000); 786-0 RCC cells HIF-2a reporter, luciferase luminescence, overnight; AID 624352, 2012;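 active = inhibition of the luminescence signal of 40% or more relative to plate controls, in a single-dose primary screen at 18.75 µM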
TRAIL sens C8: viability loss with TRAIL in NB7+C8 cells, primary screen, TRAIL sensitizer project, cell-based, ATPlite luminescence | inhibition (viability loss, TRAIL sensitization), % at 10 µM | actives 1% (n = 360,000) | AID 624354, 2012;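 active = compounds causing at least 50% loss of cell viability in the single-dose screen, relative to plate controls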
KKLEB tox: cytotoxicity in KKLEB CF airway cells, primary screen, cytotoxicity control for CF NF-kB inhibitor project, cell-based, uHTS, fluorescence assay plates; KKLEB CF airway cells viability, ATPlite luminescence, overnight; stronger effect = lower value; cells stimulated with P. aeruginosa culture filtrate; activity change (cytotoxicity), % at 5 µM; actives 0.36% (n = 360,000); AID 602141, 2011;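 active = corrected activity change at or below -50% at 5 µM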
PPC-1+TRAIL kill: compounds killing PPC-1 cancer cells with TRAIL present, primary screen, TRAIL potentiator project, ATPLite luminescence, uHTS. PPC-1 cells + TRAIL, ATPLite viability luminescence. cell killing (% activity), % at 4 µM or 5 µM. actives 0.41% (n = 220,000);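 active = cell killing above 50% in the first pass at 4 µM, then a duplicate retest at 5 µM averaging 50% or more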;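 also: plate controls were cells with TRAIL plus DMSO for no effect and medium-only wells lacking cells for full effect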
CF NFkB inh: inhibitors of PAF-induced NF-kB signaling, primary screen, cell-based, GFP fluorescence, uHTS; KKLEB NF-kB-GFP reporter, GFP fluorescence overnight; inhibition, % at 5 µM; actives 0.86% (n = 360,000); AID 588850, 2011;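 active = at least 50% inhibition at 5 µM, scaled per plate between neutral and stimulator controls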;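 also: PAF is a Pseudomonas aeruginosa culture filtrate used as stimulus; plate controls were PAF-stimulated DMSO wells for no effect and unstimulated DMSO wells for full effect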
Peg3 prom inh: Peg3 promoter-driven luciferase inhibitors, primary screen, cell-based, HeLa, luciferase luminescence; inhibition, % at 20 µM; AID 588405, 2011; HeLa PEG-Prom luciferase reporter, overnight; actives 1.7% (n = 360,000);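 active = inhibition of at least 50% at 20 µM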
The depositor's hits bear a star; · = no result shown; ! = a repeat was not active. Compounds with a hit are over-represented: about 3.1% of the library has one in this group of screens.

SMILES | HIF-2a inh | TRAIL sens C8 | KKLEB tox | PPC-1+TRAIL kill | CF NFkB inh | Peg3 prom inh
CC(C)C(N)c1csc(NC(=O)Nc2cccc(C(F)(F)F)c2)n1 (stereo not drawn) | -6 | 7 | -10 | · | 8 | 97*
CCN(CC)c1ccc(C(=O)OCc2cc(=O)oc3cc(O)ccc23)cc1 | -18 | 50* | 0 | -24 | -2 | 20
Cc1onc(-c2ccccc2)c1C(=O)N(CC(C)C)c1c(N)n(CC(C)C)c(=O)[nH]c1=O | -6 | 3 | 4 | · | 17 | 18
O=[N+]([O-])c1ccc(N=Nc2c(O)[nH]c3ccc(F)cc23)cc1 | -343 | 54* | -14 | · | -37 | -80
COc1ccc(CN2CCN(C(c3ccc(F)cc3)c3ccc(F)cc3)CC2)c(OC)c1OC | -18 | 39 | 0 | · | 22 | 77*
N#CC(C#N)=C(Nc1ccc(F)cc1)SCc1cccc(Br)c1 | -33 | 43 | -42 | 20 | 51* | 21
Cc1ccc(N2CC(NC(=O)C3CC3)CC2=O)cc1 (stereo not drawn) | 16 | -3 | 0 | · | -8 | 19
COc1ccc(-c2csc(N(CCc3ccccc3)C(=O)COc3ccccc3)n2)cc1 | 28 | 13 | -4 | 22 | -7 | 4
COCCn1c(SCC(=O)Nc2cccnc2Cl)nc2cc(Cl)ccc2c1=O | 18 | -21 | -5 | · | -19 | 23
c1ccc2c(NCCc3c[nH]c4ccccc34)c3ccccc3nc2c1 | 44* | 75* | -30 | · | -124 | 99*
CCOc1ccccc1Nc1nc(-c2sc(NC(=O)c3ccco3)nc2C)cs1 | 15 | -10 | -10 | -3 | 19 | 60*
O=C(Cc1ccccc1)N1CCNCC1 | 9 | -6 | -9 | 30 | -4 | 1
N/C(Cc1ccc(Cl)cc1)=N\OC(=O)c1cccc2ccccc12 | -16 | 68* | 1 | 16 | 4 | 111*
Cc1c(OCC(=O)NC2CC(C)(C)NC(C)(C)C2)ccc2c3c(c(=O)oc12)CCC3 | -1 | 8 | -8 | · | -21 | -2
CCOC(=O)c1c(-c2ccccc2)oc2ccc(OCC(O)CN(C)C)cc12 (stereo not drawn) | 6 | 18 | -1 | · | -4 | 105*
Cc1cc(C)nc(NC(=O)/C=C/c2cccs2)c1 | -322 | 31 | -3 | 5 | -9 | -246
CCCCNc1c(-c2ccc(SC3CCCCC3)c(OC)c2)nc2ccc(C)cn12 | -25 | 4 | -10 | · | 17 | 24
Cc1ccc(-c2onc(C)c2C)cc1S(=O)(=O)N1CCOc2ccccc21 | 14 | 40 | -6 | · | -4 | 52*
Cc1csc(NC(=O)CSc2nc3[nH]c(=O)cc(O)c3s2)n1 | 30 | 58* | -19 | · | 71* | 99*
COc1ccc(NC(=O)N(C)[C@H]2C[C@H]3c4[nH]c5ccc(-c6ccc(OC)cc6)cc5c4CCN3C(=O)[C@H]2[C@H](C)O)cc1 | -52 | 10 | -6 | · | 13 | 46
O=C(NCCc1ccc(O)cc1)c1[nH]c(C(F)(F)F)nc1-c1ccccc1 | 6 | -7 | -11 | · | 21 | 9
O=C(CO)c1c[nH]c2ccccc12 | 19 | -8 | -6 | · | 17 | 107*
O=C(CNC(=O)c1ccccc1F)NCCN1C(=O)S/C(=C\c2ccc3c(c2)OCO3)C1=O | 14 | 7 | -2 | · | -12 | -48
O=C(CN1C(=O)NC2(CCCC2)C1=O)NCCc1ccc(F)cc1 | 6 | -1 | -1 | · | -8 | 8
O=C(Nc1cc(F)ccc1F)C1CCCN(c2ncnc3c2nc2n3CCCCC2)C1 (stereo not drawn) | 8 | 16 | -2 | · | -24 | 52*
SMILES | HIF-2a inh | TRAIL sens C8 | KKLEB tox | PPC-1+TRAIL kill | CF NFkB inh | Peg3 prom inh
CCCn1c(O)c(/C=C2\C=NN=C2c2ccccc2)sc1=S | -8 | 76* | 20 | -1 | 31 | 0
CCOC1=C2[C@H](c3ccc(CC)cc3)N(S(=O)(=O)c3ccc(C)cc3)C[C@H]2C(C#N)(C#N)C(C#N)(C#N)C1 | 62* | 4 | -26 | · | 34 | 89*
Cc1cc(NC(=O)CSc2nc3c(sc4ccccc43)c(=O)n2CCCN2CCOCC2)n[nH]1 | 16 | 17 | -25 | 27 | 35 | 90*
COc1ccc2cc3c(N)nn(C(=O)c4cccc(F)c4)c3nc2c1 | 4 | 12 | -2 | 30 | 50 | 8
O=C(Nc1ccccc1)C1=C[C@@H](c2csc3ccccc23)C[C@@H](OCc2ccc(CO)cc2)O1 | 9 | 20 | -2 | 12 | 1 | 17
CCCC(=O)NC(c1cccs1)c1cc(Cl)c2cccnc2c1O (stereo not drawn) | 10 | 34 | 5 | 17 | -14 | 45
Cc1cnc(NC(=O)c2nn(C)cc2[N+](=O)[O-])s1 | -24 | 2 | -3 | 33 | 16 | 94*
O=C(Nn1cnnc1)c1cc2c(s1)CCCC2 | 0 | -4 | -8 | -5 | -8 | -15
C/C(=N\NC(=O)C(c1ccccc1)c1ccccc1)c1ccccn1 | 34 | 41 | -9 | 43 | 15 | 97*
COc1ccccc1-c1nnc(Nc2nc3c(OC)cccc3s2)o1 | -78 | 30 | -27 | 7 | 22 | -31
O=C(c1ccccc1)C(Nc1cccc([N+](=O)[O-])c1)c1ccccc1 (stereo not drawn) | 1 | -4 | 2 | · | 14 | 2
COc1ccc(NC(=O)c2ccccn2)cc1 | 31 | 74* | -14 | 76* | 1 | -1
O=[N+]([O-])c1ccc(COc2cccc(CN3CCCCC3)c2)cc1 | -11 | 8 | 3 | · | -18 | -2
NC(COCc1ccccc1)c1csc(Nc2nncc3ccccc23)n1 (stereo not drawn) | -3 | -7 | -38 | · | 19 | 38
O=C(COC(=O)c1sc2ccccc2c1Cl)NCC1CCCCC1 | 8 | 3 | 9 | 10 | -16 | 59*
CC(=O)N(Cc1c(C)nn(-c2ccccc2)c1Cl)c1ccc(Cl)cc1 | 29 | 7 | -10 | -8 | 18 | 22

Screening data from PubChem BioAssay.
